In the supplement of paper PMC4466140:

Legend:
Assay in all cases: SPOT peptide array binding signal intensity (averaged, normalized) (arbitrary units (background-subtracted, floor 0; scale differs between SH3 domains)); higher = stronger binding of the SH3 domain to the peptide
AgAbp1 = biological target: AgAbp1
Summary of the method: (§1)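 Peptides were synthetic 15-mers on cellulose membranes, with every cysteine replaced by serine. They were incubated overnight at 4°C with GST-SH3 domains from four yeast species at 10 μg/ml in TBS-based blocking buffer. Binding signal, the replicate-averaged normalized and background-subtracted spot intensity, is in arbitrary units that differ between domains.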

AgBbc1 = biological target: AgBbc1
Summary of the method: as §1

AgBem1-D1 = biological target: AgBem1-D1
Summary of the method: as §1

AgBzz1-D1 = biological target: AgBzz1-D1
Summary of the method: as §1

AgBzz1-D2 = biological target: AgBzz1-D2
Summary of the method: as §1

AgCyk3 = biological target: AgCyk3
Summary of the method: as §1

AgFus1 = biological target: AgFus1
Summary of the method: as §1

AgHof1 = biological target: AgHof1
Summary of the method: as §1

AgHse1 = biological target: AgHse1
Summary of the method: as §1

AgLsb1 = biological target: AgLsb1
Summary of the method: as §1

AgLsb4 = biological target: AgLsb4
Summary of the method: as §1

AgMyo5 = biological target: AgMyo5
Summary of the method: as §1

AgNbp2 = biological target: AgNbp2
Summary of the method: as §1

AgRvs167 = biological target: AgRvs167
Summary of the method: as §1

AgSho1 = biological target: AgSho1
Summary of the method: as §1

AgSla1-D1-D2 = biological target: AgSla1-D1-D2
Summary of the method: as §1

AgSla1-D3 = biological target: AgSla1-D3
Summary of the method: as §1

CaAbp1-D1 = biological target: CaAbp1-D1
Summary of the method: as §1

CaAbp1-D2 = biological target: CaAbp1-D2
Summary of the method: as §1

CaBbc1 = biological target: CaBbc1
Summary of the method: as §1

CaBem1-D1 = biological target: CaBem1-D1
Summary of the method: as §1

CaBzz1-D1 = biological target: CaBzz1-D1
Summary of the method: as §1

CaBzz1-D2 = biological target: CaBzz1-D2
Summary of the method: as §1

CaCyk3 = biological target: CaCyk3
Summary of the method: as §1

CaFus1 = biological target: CaFus1
Summary of the method: as §1

CaHof1 = biological target: CaHof1
Summary of the method: as §1

CaHse1 = biological target: CaHse1
Summary of the method: as §1

CaLsb1 = biological target: CaLsb1
Summary of the method: as §1

CaLsb4 = biological target: CaLsb4
Summary of the method: as §1

CaMyo5 = biological target: CaMyo5
Summary of the method: as §1

CaNbp2 = biological target: CaNbp2
Summary of the method: as §1

CaRvs167 = biological target: CaRvs167
Summary of the method: as §1

CaRvs167-3 = biological target: CaRvs167-3
Summary of the method: as §1

CaSho1 = biological target: CaSho1
Summary of the method: as §1

CaSla1-D1-D2 = biological target: CaSla1-D1-D2
Summary of the method: as §1

CaSla1-D3 = biological target: CaSla1-D3
Summary of the method: as §1

ScAbp1 = biological target: ScAbp1
Summary of the method: as §1

ScBbc1 = biological target: ScBbc1
Summary of the method: as §1

ScBem1-D1 = biological target: ScBem1-D1
Summary of the method: as §1

ScBzz1-D1 = biological target: ScBzz1-D1
Summary of the method: as §1

ScBzz1-D2 = biological target: ScBzz1-D2
Summary of the method: as §1

ScCyk3 = biological target: ScCyk3
Summary of the method: as §1

ScFus1 = biological target: ScFus1
Summary of the method: as §1

ScHof1 = biological target: ScHof1
Summary of the method: as §1

ScHse1 = biological target: ScHse1
Summary of the method: as §1

ScLsb1 = biological target: ScLsb1
Summary of the method: as §1

ScLsb2 = biological target: ScLsb2
Summary of the method: as §1

ScLsb3 = biological target: ScLsb3
Summary of the method: as §1

ScLsb4 = biological target: ScLsb4
Summary of the method: as §1

ScMyo3 = biological target: ScMyo3
Summary of the method: as §1

ScMyo5 = biological target: ScMyo5
Summary of the method: as §1

ScNbp2 = biological target: ScNbp2
Summary of the method: as §1

ScPex13 = biological target: ScPex13
Summary of the method: as §1

ScRvs167 = biological target: ScRvs167
Summary of the method: as §1

ScSho1 = biological target: ScSho1
Summary of the method: as §1

ScSla1-D1-D2 = biological target: ScSla1-D1-D2
Summary of the method: as §1

ScSla1-D3 = biological target: ScSla1-D3
Summary of the method: as §1

SpAbp1-D1 = biological target: SpAbp1-D1
Summary of the method: as §1

SpBbc1 = biological target: SpBbc1
Summary of the method: as §1

SpBzz1-D1 = biological target: SpBzz1-D1
Summary of the method: as §1

Measured: SPOT peptide array binding signal intensity

DTIDNVKSKIQDKEG
1: ScMyo5
21: CaBzz1-D1
2: CaRvs167
0.5: AgRvs167
4: AgHse1
12: ScBzz1-D1
2.5: CaRvs167-3
≤ 0: all other assays above
